Records with an inconclusive call do not appear. The source made the active and inactive calls. Unless noted, calls come from the whole dose curve; as a rule, active = well fitted curve in the direction sought with a large enough effect in the repeat runs; inconclusive = weak or mixed curves; inactive = no such curve, though single readings can be large; an effect the other way counts as inactive or inconclusive.
Key:
[1] = qHTS assay to identify small molecule agonists of the peroxisome proliferator-activated receptor delta (PPARd) signaling pathway - cell viability counter screen (AID 743211); note: % is set by controls: 0 for no effect and ±100 for the full control effect; nearly all actives have a fitted effect of over 55% in size
Method in brief: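 Read-out: CellTiter-Glo luminescence, 30 min RT, measured in the same wells as the beta-lactamase reporter. Cells: GeneBLAzer PPAR delta UAS-bla HEK293H, 3000 cells/well, compound exposure 17 h at 37C.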

[2] = biological target: Peroxisome proliferator-activated receptor delta (Homo sapiens) (UniProt Q03181); assay: qHTS assay to identify small molecule agonists of the peroxisome proliferator-activated receptor delta (PPARd) signaling pathway (AID 743212; calls by dose curve; note: % is set by controls: 0 for no effect and ±100 for the full control effect)
Method in brief: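 Beta-lactamase reporter readout: a ratiometric FRET signal from the LiveBLAzer substrate after 2 h at room temperature. Compound exposure at 37 °C in PPARδ-bla HEK293H cells driven by an upstream activator sequence.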

[3] = qHTS assay to identify small molecule antagonists of the peroxisome proliferator-activated receptor delta (PPARd) signaling pathway - cell viability counter screen (AID 743213); note: % is set by controls: 0 for no effect and ±100 for the full control effect; nearly all actives have a fitted effect of over 50% in size
Method in brief: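 PPARd-bla HEK293H cells (3000/well) got compound plus 300 nM L165041 agonist for 17 h at 37 C. Viability in the same wells came from CellTiter-Glo luminescence after 30 min at room temperature.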

[4] = biological target: Peroxisome proliferator-activated receptor delta (Homo sapiens) (UniProt Q03181); assay: qHTS assay to identify small molecule antagonists of the peroxisome proliferator-activated receptor delta (PPARd) signaling pathway (AID 743215; active = well fitted inhibition curve with a large enough effect in the signal ratio in the repeat runs, not every such curve was filed as active; the % refers to the signal ratio;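 note: cells stimulated with agonist L165041 at 300 nM final during compound exposure; series mostly up to about 62 µM; % is set by controls: 0 for no effect and ±100 for the full control effect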)
Method in brief: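 Screen format: qHTS, antagonist mode. HEK293H PPARd-bla cells received compound and 300 nM L165041 (final), 17 h, 37 C. Beta-lactamase detected via FRET substrate fluorescence, 2 h, room temperature.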

[5] = biological target: Bile acid receptor (Homo sapiens) (UniProt Q96RI1); assay: qHTS assay to identify small molecule antagonists of the farnesoid-X-receptor (FXR) signaling pathway (AID 743217; active = well fitted inhibition curve with a large enough effect in the signal ratio in the repeat runs, not every such curve was filed as active; the % refers to the signal ratio; note: % is set by controls: 0 for no effect and ±100 for the full control effect)
Method in brief: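 Quantitative HTS, beta-lactamase reporter format: FXR-UAS-bla HEK 293T cells co-treated 16 h at 37 °C with compounds and 50 uM final chenodeoxycholic acid, then read by B/G FRET fluorescence.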

[6] = qHTS assay to identify small molecule agonists of the farnesoid-X-receptor (FXR) signaling pathway - cell viability counter screen (AID 743218); note: % is set by controls: 0 for no effect and ±100 for the full control effect; nearly all actives have a fitted effect of over 45% in size
Method in brief: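 Same-well cytotoxicity check on FXR-UAS-bla HEK 293T cells: 5 h attachment, 16 h compound at 37 C, CellTiter-Glo luminescence read at room temperature after 30 min.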

[7] = biological target: Bile acid receptor (Homo sapiens) (UniProt Q96RI1); assay: qHTS assay to identify small molecule agonists of the farnesoid-X-receptor (FXR) signaling pathway (AID 743220; active = well fitted activation curve with a large enough effect in the signal ratio in the repeat runs, not every such curve was filed as active; the % refers to the signal ratio; note: % is set by controls: 0 for no effect and ±100 for the full control effect)
Method in brief: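 FXR-UAS-bla HEK 293T cells carrying a UAS-driven beta-lactamase reporter were plated for 5 h at 37C/5% CO2, then exposed to DMSO-dissolved Tox21 10K compounds for 16 h at 37C. A LiveBLAzer B/G FRET substrate was loaded for 2 h at room temperature before fluorescence reading.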

[8] = qHTS assay to identify small molecule antagonists of the farnesoid-X-receptor (FXR) signaling pathway - cell viability counter screen (AID 743221; active = well fitted cell-killing curve with a large enough effect in the repeat runs, not every such curve was filed as active; note: % is set by controls: 0 for no effect and ±100 for the full control effect; nearly all actives have a fitted effect of over 50% in size)
Method in brief: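 HEK 293T FXR-bla cells, 5 h pre-incubation; compound + CDCA 50 uM final, 16 h, 37 C; beta-lactamase FRET read first, then CellTiter-Glo luminescence, 30 min RT.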

[9] = biological target: Vitamin D3 receptor (Homo sapiens) (UniProt P11473); assay: qHTS assay to identify small molecule agonists of the vitamin D receptor (VDR) signaling pathway (AID 743222; calls by dose curve; note: % is set by controls: 0 for no effect and ±100 for the full control effect)
Method in brief: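 Using LiveBLAzer B/G FRET detection, agonism was scored in VDR-bla cells exposed overnight (16 h, 37C) to DMSO-dissolved compounds; substrate incubation was 2 h at room temperature.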

[10] = biological target: Vitamin D3 receptor (Homo sapiens) (UniProt P11473); assay: qHTS assay to identify small molecule antagonists of the vitamin D receptor (VDR) signaling pathway (AID 743223; active = well fitted inhibition curve with a large enough effect in the signal ratio in the repeat runs, not every such curve was filed as active; the % refers to the signal ratio; note: % is set by controls: 0 for no effect and ±100 for the full control effect)
Method in brief: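 Beta-lactamase reporter read-out: FRET substrate fluorescence after 2 h at room temperature, following 16 h exposure of VDR-bla cells to test compound plus 3 nM (final) 1alpha,25-dihydroxyvitamin D3 agonist at 37C.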

[11] = qHTS assay to identify small molecule agonists of the vitamin D receptor (VDR) signaling pathway - cell viability counter screen (AID 743224); note: series mostly up to about 63 µM; % is set by controls: 0 for no effect and ±100 for the full control effect; nearly all actives have a fitted effect of over 50% in size
Method in brief: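 Counter screen for cytotoxicity: VDR-bla cells at 2,000 cells/well, 16 h compound exposure, then CellTiter-Glo luminescence after the beta-lactamase measurement.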

[12] = qHTS assay to identify small molecule antagonists of the vitamin D receptor (VDR) signaling pathway - cell viability counter screen (AID 743225); note: % is set by controls: 0 for no effect and ±100 for the full control effect; nearly all actives have a fitted effect of over 50% in size
Method in brief: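 Viability counter screen run in the same wells as the beta-lactamase reporter assay: HEK 293T VDR-UAS-bla cells, 16 h compound exposure at 37C with 3 nM (final) 1-alpha,25-dihydroxyvitamin D3. CellTiter-Glo luminescence, 30 min, room temperature.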

[13] = qHTS assay to identify small molecule agonists of the NFkB signaling pathway - cell viability counter screen (AID 1159515; calls by dose curve; note: series mostly up to about 61 µM; % is set by controls: 0 for no effect and ±100 for the full control effect; nearly all actives have a fitted effect of over 55% in size)
Method in brief: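 Counter screen run alongside the NFkB-bla agonist assay: ME-180 reporter cells exposed to compounds for 5 hr, then lysed with CellTiter-Glo in the same wells. Luminescence, read after 30 min, reflects viable cells.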

[14] = qHTS assay to identify small molecule agonists of the endoplasmic reticulum stress response signaling pathway (AID 1159516; active = well fitted activation curve with a large enough effect in the signal ratio in the repeat runs, not every such curve was filed as active; the % refers to the signal ratio; note: % is set by controls: 0 for no effect and ±100 for the full control effect)
Method in brief: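 For this screen, HeLa cells stably carrying beta-lactamase under the ER stress response element received test compounds, positive controls or DMSO for 5 hr at 37 C; B/G FRET substrate was then added and dual-wavelength emission recorded.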

[15] = qHTS assay to identify small molecule agonists of the endoplasmic reticulum stress response signaling pathway - cell viability counter screen (AID 1159517; calls by dose curve)
Method in brief: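 ESRE-bla HeLa cells (1,500/well) were plated overnight at 37 C and exposed to compounds for 5 hr. After the 2 hr beta-lactamase substrate read, CellTiter-Glo went into the same wells, and luminescence was read after 30 min at room temperature.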

[16] = qHTS assay to identify small molecule antagonists of the retinoid-related orphan receptor gamma (ROR-gamma) signaling pathway - cell viability counter screen (AID 1159520)
Method in brief: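 Cytotoxicity was read from cellular ATP (CellTiter-Glo luminescence) after 16 hr at 37 C with 1 uM doxycycline induction. The inducer was added 2 hr after compound transfer to Tet-on ROR gamma CHO cells.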

[17] = biological target: Nuclear receptor ROR-gamma (Homo sapiens) (UniProt P51449); assay: qHTS assay to identify small molecule antagonists of the retinoid-related orphan receptor gamma (ROR-gamma) signaling pathway (AID 1159521)
Method in brief: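 Luminescence readout (ONE-Glo, 30 min RT) after 16 h doxycycline induction; loss of signal scored as antagonism. CHO cells with TET-inducible RORγ and RORE-LUC reporter; compounds added 2 h before 1 uM final doxycycline.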

[18] = qHTS assay to identify small molecule agonists of the AP-1 signaling pathway - cell viability counter screen (AID 1159525; calls by dose curve; note: nearly all actives have a fitted effect of over 55% in size)
Method in brief: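 Intracellular ATP by Cell Titer Glo luminescence (30 min, RT) in the same ME-180 AP-1-bla wells after the 5 h compound exposure at 37 °C. Normalised to tetra n-octyl ammonium bromide and DMSO controls.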

[19] = qHTS assay to identify small molecule agonists of the AP-1 signaling pathway (AID 1159526; calls by dose curve; note: % is set by controls: 0 for no effect and ±100 for the full control effect)
[20] = qHTS assay to identify small molecule agonists of the NFkB signaling pathway (AID 1159509; active = well fitted curve in the direction sought with a large enough effect in the signal ratio in the repeat runs, not every such curve was filed as active; the % refers to the signal ratio)
Method in brief: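 Agonist activity was read as beta-lactamase-driven FRET change (460 and 530 nm emission, 405 nm excitation) following 1.5 hr substrate loading at room temperature. Beforehand, ME-180 NFkB-bla reporter cells were treated with compounds for 5 hr at 37 C.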

Peroxisome proliferator-activated receptor delta (Homo sapiens), sequence (Q03181 whole entry, looked up): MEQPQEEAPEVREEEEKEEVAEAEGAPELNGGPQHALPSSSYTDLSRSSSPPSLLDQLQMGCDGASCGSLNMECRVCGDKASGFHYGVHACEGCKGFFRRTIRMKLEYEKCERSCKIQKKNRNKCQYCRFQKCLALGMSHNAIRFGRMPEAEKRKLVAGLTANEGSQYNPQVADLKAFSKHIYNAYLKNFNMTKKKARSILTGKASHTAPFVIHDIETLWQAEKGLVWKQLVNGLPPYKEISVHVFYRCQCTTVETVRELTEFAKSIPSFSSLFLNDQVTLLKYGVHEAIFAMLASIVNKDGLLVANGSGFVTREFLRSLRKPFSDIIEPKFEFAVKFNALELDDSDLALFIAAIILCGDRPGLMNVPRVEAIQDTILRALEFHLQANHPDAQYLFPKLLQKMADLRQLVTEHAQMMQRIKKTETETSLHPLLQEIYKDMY
Vitamin D3 receptor (Homo sapiens), sequence (P11473 whole entry, looked up): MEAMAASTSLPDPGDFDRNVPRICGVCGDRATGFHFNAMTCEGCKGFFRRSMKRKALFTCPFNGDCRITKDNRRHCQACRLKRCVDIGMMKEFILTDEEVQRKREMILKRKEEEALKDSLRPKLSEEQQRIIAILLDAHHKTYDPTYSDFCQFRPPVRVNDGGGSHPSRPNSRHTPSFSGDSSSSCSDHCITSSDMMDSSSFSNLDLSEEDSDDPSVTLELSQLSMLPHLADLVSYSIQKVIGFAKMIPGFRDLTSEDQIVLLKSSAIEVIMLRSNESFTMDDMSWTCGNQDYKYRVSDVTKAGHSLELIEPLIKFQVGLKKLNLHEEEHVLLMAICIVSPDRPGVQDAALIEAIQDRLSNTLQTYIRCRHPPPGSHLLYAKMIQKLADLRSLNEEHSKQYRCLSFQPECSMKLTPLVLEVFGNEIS
Bile acid receptor (Homo sapiens), sequence (Q96RI1 whole entry, looked up): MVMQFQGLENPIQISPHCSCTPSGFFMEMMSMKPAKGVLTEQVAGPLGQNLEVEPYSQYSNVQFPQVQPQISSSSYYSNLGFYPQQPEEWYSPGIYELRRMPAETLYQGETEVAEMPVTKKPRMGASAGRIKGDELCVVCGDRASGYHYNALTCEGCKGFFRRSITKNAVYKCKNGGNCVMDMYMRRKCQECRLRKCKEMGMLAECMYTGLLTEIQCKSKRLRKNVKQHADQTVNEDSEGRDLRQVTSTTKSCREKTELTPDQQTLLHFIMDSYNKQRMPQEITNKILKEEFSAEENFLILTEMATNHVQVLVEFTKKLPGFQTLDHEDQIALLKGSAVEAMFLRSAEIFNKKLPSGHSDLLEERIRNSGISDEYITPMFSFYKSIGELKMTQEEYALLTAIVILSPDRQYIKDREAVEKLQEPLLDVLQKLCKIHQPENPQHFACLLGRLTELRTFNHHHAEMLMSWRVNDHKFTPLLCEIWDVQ

COc1cc(C(=S)N2CCOCC2)cc(OC)c1OC
inactive: outcome [1] | outcome [2] | outcome [3] | outcome [4] | Potency [5] | Potency [6] | Potency [7] | outcome [8] | outcome [9] | outcome [10] | Potency [11] | outcome [12] | outcome [13] | outcome [14] | Potency [15] | outcome [16] | outcome [17] | outcome [18] | outcome [19]

CCCN1C[C@H](CSC)C[C@@H]2c3cccc4[nH]cc(c34)C[C@H]21
inactive: outcome [2] | outcome [4] | outcome [8] | outcome [9] | outcome [10] | Potency [11] | outcome [12] | outcome [20] | outcome [13] | outcome [14] | Potency [15] | outcome [16] | outcome [17] | outcome [18] | outcome [19]

Cc1[nH]cnc1-c1ccc(Cl)cc1
inactive: outcome [2] | outcome [3] | outcome [4] | Potency [6] | outcome [8] | Potency [11] | outcome [12] | outcome [20] | outcome [13] | outcome [14] | Potency [15] | outcome [16] | outcome [17] | outcome [18] | outcome [19]

Cc1cccc(OCC(O)CNC(C)(C)C)c1C (stereo unspecified)
inactive: Potency [6] | outcome [8] | outcome [9] | outcome [10] | Potency [11] | outcome [12] | outcome [20] | outcome [13] | outcome [14] | Potency [15] | outcome [16] | outcome [17] | outcome [18] | outcome [19]

Oc1ccccc1-c1nnco1
inactive: outcome [2] | Potency [6] | outcome [8] | outcome [9] | outcome [10] | Potency [11] | outcome [12] | outcome [20] | outcome [13] | outcome [14] | Potency [15] | outcome [16] | outcome [17] | outcome [18] | outcome [19]

O=C1CC(c2ccc(Cl)cc2)CC(=O)N1
inactive: outcome [2] | outcome [4] | Potency [5] | Potency [6] | Potency [7] | outcome [8] | outcome [9] | Potency [11] | outcome [12] | outcome [20] | outcome [13] | outcome [14] | Potency [15] | outcome [16] | outcome [17] | outcome [18] | outcome [19]

CCOc1cc([N+](=O)[O-])c(OCC)cc1N1CCOCC1
inactive: outcome [3] | Potency [6] | outcome [8] | outcome [9] | outcome [10] | Potency [11] | outcome [12] | outcome [20] | outcome [13] | outcome [14] | Potency [15] | outcome [16] | outcome [17] | outcome [18] | outcome [19]

CCCCCCCCCC(C)=O
inactive: outcome [2] | outcome [4] | Potency [6] | outcome [8] | outcome [9] | Potency [11] | outcome [12] | outcome [20] | outcome [13] | outcome [14] | Potency [15] | outcome [16] | outcome [17] | outcome [18] | outcome [19]

CC(C)CCCC(C)(C)O
inactive: outcome [2] | outcome [3] | outcome [4] | Potency [6] | outcome [8] | outcome [9] | outcome [10] | Potency [11] | outcome [12] | outcome [20] | outcome [13] | outcome [14] | Potency [15] | outcome [16] | outcome [17] | outcome [18] | outcome [19]

COC(=O)CCCCCCCC(=O)OC
inactive: outcome [3] | Potency [6] | outcome [8] | outcome [9] | outcome [10] | outcome [12] | outcome [20] | outcome [13] | outcome [14] | Potency [15] | outcome [16] | outcome [17] | outcome [18] | outcome [19]

CC(=C(CCOC(=O)C(C)C)SSC(CCOC(=O)C(C)C)=C(C)N(C=O)Cc1cnc(C)nc1N)N(C=O)Cc1cnc(C)nc1N
inactive: outcome [2] | outcome [3] | outcome [4] | Potency [5] | Potency [6] | Potency [7] | outcome [8] | outcome [9] | Potency [11] | outcome [12] | outcome [20] | outcome [13] | outcome [14] | Potency [15] | outcome [16] | outcome [17] | outcome [18] | outcome [19]

CC/C=C\CC1=C(C)CCC1=O
inactive: outcome [3] | Potency [6] | outcome [8] | outcome [9] | outcome [10] | Potency [11] | outcome [20] | outcome [13] | outcome [14] | Potency [15] | outcome [16] | outcome [17] | outcome [18] | outcome [19]

CCC(C)(CCC(C)C)C(=O)O (stereo unspecified)
inactive: outcome [2] | outcome [3] | outcome [4] | Potency [6] | outcome [8] | outcome [9] | Potency [11] | outcome [12] | outcome [20] | outcome [13] | outcome [14] | Potency [15] | outcome [16] | outcome [17] | outcome [18] | outcome [19]

O=S(O)(O)=S
inactive: activation [2] 0.0872% [at 5.95 µM] | viability change, negative = cytotoxic [3] -0.861% [at 6.26 µM] | ratio activity, negative = inhibition [4] 3.14% [at 6.26 µM] | viability change, negative = cytotoxic [6] 3.63% [at 5.95 µM] | activity change, negative = cytotoxicity [8] 6.74% [at 5.95 µM] | activity change, negative = cytotoxicity [11] -0.106% [at 5.95 µM] | viability change, negative = cytotoxic [12] 4.99% [at 6.95 µM] | activation [20] -0.163% [at 6.95 µM] | activity, negative = cytotoxic [13] 0.146% [at 6.95 µM] | activation [14] 0.601% [at 6.95 µM] | activity change, negative = cytotoxicity [15] -2.33% [at 6.95 µM] | activity, negative = cytotoxicity [16] 8.82% [at 8.39 µM] | activity change, negative = inhibition [17] 6.6% [at 8.39 µM] | viability change, negative = cytotoxic [18] 1.76% [at 6.97 µM] | activation [19] 11.4% [at 6.97 µM]

O=C1O[C@@H]2[C@@H](O)[C@H](O)O[C@@H]2[C@H]1O
inactive: outcome [3] | Potency [5] | Potency [6] | Potency [7] | outcome [8] | outcome [9] | outcome [10] | Potency [11] | outcome [12] | outcome [20] | outcome [13] | outcome [14] | Potency [15] | outcome [16] | outcome [17] | outcome [18] | outcome [19]

From PubChem BioAssay (Tox21)
